Values without a mark were called inactive. Records with an inconclusive call do not appear. A call without a number means that no potency is given here. Active and inactive are the calls of the source. Calls come from the whole dose curve; as a rule, active = well fitted curve in the direction sought with a large enough effect; inconclusive = small, poorly fitted or top-dose-only effect, or another doubt; inactive = no such curve, though single readings can be large; an effect the other way counts as inactive or inconclusive.

Test [1] addresses Metallo-beta-lactamase type 2 (Klebsiella pneumoniae) (UniProt C7C422). Briefly: qHTS to identify inhibitors of the New Delhi Metallo-beta-lactamase (NDM): assay validation screen against the NCATS LOPAC Collection (AID 1794843).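 Note: nitrocefin turnover by NDM-1 measured as 485 nm absorbance at plateau; series mostly up to about 38 µM.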 The gist of the method:
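Nitrocefin hydrolysis (50 uM substrate stock) by NDM-1, 2 nM final, was followed by 485 nm absorbance after compound preincubation; buffer was 50 mM HEPES pH 7.0, 1 uM ZnSO4, 0.01% Tween20.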
(In general: qHTS replaces the single test concentration by a dilution series.)

Test [2] has as its target Glutathione peroxidase 1 (Homo sapiens) (UniProt P07203). The test can be described thus: Primary qHTS Assay for Inhibitors of Recombinant Selenoprotein Glutathione Peroxidase 1 (GPX1) (AID 1845191). Note: nearly all actives have a fitted effect of over 65% in size. Note: potency is the fitted concentration of half-maximal effect. The gist of the method:
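NADPH consumption tracked by fluorescence at 340/450 nm between t=0 and t=15 min, room temperature. Final mix: 10 nM GPX1, 100 nM glutathione reductase, 1 mM GSH, 0.5 mM NADPH, 0.5 mM cumene hydroperoxide, 0.01% BSA; 30 min compound–enzyme preincubation.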

For test [3], the target named is Phospholipid hydroperoxide glutathione peroxidase GPX4 (Homo sapiens) (UniProt P36969). Briefly: Primary qHTS Assay for Inhibitors of Recombinant Selenoprotein Glutathione Peroxidase 4 (GPX4) (AID 1845192). Note: nearly all actives have a fitted effect of over 65% in size. Note: potency is the fitted concentration of half-maximal effect. Put shortly:
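NADPH consumption followed by fluorescence at 340/450 nm, t=0 and after 15 min at room temperature. Reaction started with cumene hydroperoxide (0.5 mM final) after 30 min compound–GPX4 preincubation; final 200 nM GPX4, 100 nM GR, 1 mM GSH, 0.5 mM NADPH.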

Test [4] in a line: Primary fluorescence-based thiol-reactive (MSTI) qHTS assay for identification of artifact compounds. (AID 1845221).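 Note: series mostly up to about 54 µM; thiol-reactive compounds lower the probe fluorescence signal; nearly all actives have a fitted effect of over 65% in size.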 Put shortly:
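Reactivity toward the thiol probe MSTI (4 uM) is scored by fluorescence at Ex/Em 525/598 nm after 1 h at room temperature. Acetyl-MSTI and MSTI define the activity scale.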

Test [5] deals with Nanoluciferase (engineered Oplophorus gracilirostris luciferase). The test can be described thus: Primary Nanoluciferase (NLuc) qHTS assay for identification of artifact compounds. (AID 1845222). Note: series mostly up to about 54 µM. Put shortly: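 Luminescence from secreted NLuc (filtered, 1:55-diluted S16 cell medium) read 5 min after Nano-Glo substrate; compounds preincubated 15 min, RT. Hill fits of inhibition normalized to DMSO and no-enzyme.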

Test [6] can be described thus: Primary redox qHTS assay for identification of artifact compounds. (AID 1845223). The gist of the method:
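Redox-cycling detection via DTT (250 uM final) oxidation coupled to Amplex Red (25 uM)/HRP (250 mU/mL) in HBSS. 15 min preincubation plus 30 min after DTT, room temperature. Ex/Em 525/598 nm; 4-parameter Hill fit against DMSO and 10 uM DA3003.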

Sequence of Phospholipid hydroperoxide glutathione peroxidase GPX4 (Homo sapiens) (P36969 whole entry, looked up): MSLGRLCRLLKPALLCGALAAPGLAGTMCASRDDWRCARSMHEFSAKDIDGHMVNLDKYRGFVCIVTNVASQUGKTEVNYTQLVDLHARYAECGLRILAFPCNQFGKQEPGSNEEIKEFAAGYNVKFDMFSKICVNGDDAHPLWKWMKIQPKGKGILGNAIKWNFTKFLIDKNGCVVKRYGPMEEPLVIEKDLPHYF
Sequence of Glutathione peroxidase 1 (Homo sapiens) (P07203 whole entry, looked up): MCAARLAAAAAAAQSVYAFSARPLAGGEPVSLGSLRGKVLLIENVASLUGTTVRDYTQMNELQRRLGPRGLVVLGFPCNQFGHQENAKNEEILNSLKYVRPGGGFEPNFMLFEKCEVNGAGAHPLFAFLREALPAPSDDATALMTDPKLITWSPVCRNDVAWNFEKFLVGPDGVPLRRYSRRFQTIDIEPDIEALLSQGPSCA
Sequence of Metallo-beta-lactamase type 2 (Klebsiella pneumoniae) (C7C422 whole entry, looked up): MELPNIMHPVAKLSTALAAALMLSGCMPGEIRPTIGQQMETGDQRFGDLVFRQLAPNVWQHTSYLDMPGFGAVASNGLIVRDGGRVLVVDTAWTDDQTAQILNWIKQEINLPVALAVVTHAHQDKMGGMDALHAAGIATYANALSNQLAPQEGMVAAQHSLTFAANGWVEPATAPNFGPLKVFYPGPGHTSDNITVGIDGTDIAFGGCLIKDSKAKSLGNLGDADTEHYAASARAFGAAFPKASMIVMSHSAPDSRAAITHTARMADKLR

For `CNCCC=C1c2ccccc2CCc2ccccc21`, the result in test [1] was inactive. Moreover, the Potency result in test [2] and in test [3] was “inactive” in each case.
For `CC[C@@H](CO)NCCN[C@@H](CC)CO`, the Potency entry in test [2] was “inactive”.
In the case of `O=C1CCC(c2ccc(-n3ccnc3)cc2)=NN1`, in test [1], the outcome was inactive. The Potency entry in test [2] and in test [3] was “inactive” throughout.
With `COc1cc2c(cc1O)CC[C@@H]1[C@@H]2CC[C@]2(C)[C@@H](O)CC[C@@H]12`, in test [1], the call was inactive. Further, the Potency entry in test [2] and in test [3] was “inactive” each time.
Take `C1CCc2nnnn2CC1`: in test [1], the result was inactive. Further, the Potency result in test [2] and in test [3] was “inactive” each time.
Regarding `C[C@H](O)C(=O)Nc1c(I)c(C(=O)NC(CO)CO)c(I)c(C(=O)NC(CO)CO)c1I`, in test [2], the Potency entry is “inactive”.
Regarding `C[C@]12CC[C@@H]3c4ccc(O)cc4CC[C@H]3[C@@H]1CC[C@@H]2O`, the molecule was classed as inactive in test [1]. Moreover, the Potency result in test [2] and in test [3] was “inactive” each time.
As for `CN1C2CCC1CC(OC(=O)c1c[nH]c3ccccc13)C2` (centres undefined), the molecule was called inactive in test [1]. Further, the Potency result in test [2] and in test [3] was “inactive” each time.
`CNCCC(Oc1ccccc1C)c1ccccc1` (centres undefined): the molecule was classed as inactive in test [1]. Besides, the Potency entry in test [2] and in test [3] was “inactive” each time.
For the molecule `C[C@@H]1C(=O)NC2=Nc3cccc(Cl)c3CN21`, the result in test [1] was inactive. Besides, in test [2], the Potency result was “inactive”.
Consider `CC(CCc1ccccc1)NCC(O)c1ccc(O)c(C(N)=O)c1` (centres undefined), for which the outcome in test [1] and in test [6] was inactive. Besides, the Potency entry in test [2], in test [3], in test [4] and in test [5] was “inactive” throughout.
Turning to `OC(CCN1CCCCC1)(c1ccccc1)c1ccccc1`, the Potency result in test [2] and in test [3] was “inactive” each time.
As for `CN(C)/N=N/c1nc[nH]c1C(N)=O`, the Potency result in test [2] and in test [3] was “inactive” each time.
Consider `Cc1c(N(C)CS(=O)(=O)O)c(=O)n(-c2ccccc2)n1C`, for which the Potency in test [2] was 3210 nM (active); in test [3], 2000 nM (active).
For `O=C1OC2(c3ccc(O)cc3Oc3cc(O)ccc32)c2ccccc21`, in that order: “inactive” and “inactive”.
In the same order, the values of `CN1CCC[C@@H]1c1cccnc1` are “inactive” and “inactive”.
In the same order, the values of `CCCCC1=NC2(CCCC2)C(=O)N1Cc1ccc(-c2ccccc2-c2nn[nH]n2)cc1` are “inactive” and “inactive”.
Regarding `C#C[C@]1(O)CC[C@H]2[C@@H]3CCc4cc(OC5CCCC5)ccc4[C@H]3CC[C@@]21C`, the Potency entry in test [2] and in test [3] was “inactive” throughout.
Take `O=C(OCC(O)CO)c1ccccc1Nc1ccnc2cc(Cl)ccc12` (centres undefined): the Potency entry in test [2] and in test [3] was “inactive” each time.
With `NC(CO)(CO)CO`, the Potency entry in test [2] and in test [3] was “inactive” in each case.
For `CN(C)CC/C=C1\c2ccccc2Sc2ccc(Cl)cc21`, the Potency entry in test [2] and in test [3] was “inactive” each time.
For `CCOC(=O)/C=C(C)/C=C/C=C(C)/C=C/c1c(C)cc(OC)c(C)c1C`, the Potency entry in test [2] and in test [3] was “inactive” throughout.
Regarding `CC1(C)O[C@@H]2C[C@H]3[C@@H]4C[C@H](F)C5=CC(=O)C=C[C@]5(C)[C@H]4[C@@H](O)C[C@]3(C)[C@]2(C(=O)CO)O1`, the Potency result in test [2] and in test [3] was “inactive” throughout.
For the molecule `C[C@]12CCC(=O)C=C1CC[C@H]1[C@@H]3CC[C@](O)(C(=O)CO)[C@@]3(C)C[C@H](O)[C@@]12F`, the Potency entry in test [2] and in test [3] was “inactive” in each case.
With `CCOc1ccc(Cc2nccc3cc(OCC)c(OCC)cc23)cc1OCC`, the Potency result in test [2] and in test [3] was “inactive” each time.
With `CC(=O)N(O)CCCCCNC(=O)CCC(=O)N(O)CCCCCNC(=O)CCC(=O)N(O)CCCCCN`, the Potency result in test [2] and in test [3] was “inactive” in each case.
With `CCN(CCCc1ccccc1)CCCc1ccccc1`, the Potency entry in test [2] and in test [3] was “inactive” each time.
Turning to `CC(=O)OCC(=O)[C@@]12OC(C)(C)O[C@@H]1C[C@H]1[C@@H]3C[C@H](F)C4=CC(=O)C=C[C@]4(C)[C@@]3(F)[C@@H](O)C[C@@]12C`, the Potency entry in test [2] and in test [3] was “inactive” throughout.
Regarding `CN1CCN(CCCN2c3ccccc3Sc3ccc(S(=O)(=O)N(C)C)cc32)CC1`, the Potency result in test [2] and in test [3] was “inactive” in each case.
Consider `CC(C)(CO)[C@@H](O)C(=O)NCCCO`, for which the Potency result in test [2] and in test [3] was “inactive” each time.
With `CC(C)NC[C@@H](O)COc1cccc2ccccc12`, the Potency result in test [2] and in test [3] was “inactive” in each case.
With `CC(=O)c1ccc2c(c1)N(CCCN1CCC(CCO)CC1)c1ccccc1S2`, the Potency result in test [2] and in test [3] was “inactive” in each case.
Regarding `CC(C)COC(=O)c1ccc(N)cc1`, the Potency result in test [2] and in test [3] was “inactive” throughout.
In the case of `COCc1c(C(C)C)nc(C(C)C)c(/C=C/[C@@H](O)C[C@@H](O)CC(=O)O)c1-c1ccc(F)cc1`, the Potency entry in test [2] and in test [3] was “inactive” each time.
As to `CC1(C)OC[C@@H](COC(=O)CCc2ccc(OC[C@@H](O)CNCCNC(=O)N3CCOCC3)cc2)O1`, the Potency result in test [2] and in test [3] was “inactive” in each case.
As for `C[C@]12CCC(=O)C=C1[C@@H]1C[C@@H]1[C@H]1[C@@H]3[C@@H]4C[C@@H]4[C@@]4(CCC(=O)O4)[C@@]3(C)CC[C@@H]12`, the Potency entry in test [2] and in test [3] was “inactive” each time.
For the molecule `CC(=O)Oc1ccc2c(c1)CC[C@@H]1[C@@H]2CC[C@]2(C)[C@@H](O)CC[C@@H]12`, the Potency result in test [2] and in test [3] was “inactive” each time.
Consider `COc1cc(N)c(Cl)cc1C(=O)NC1CCN(CCCOc2ccc(F)cc2)CC1OC` (centres undefined), for which the Potency result in test [2] and in test [3] was “inactive” throughout.
For `C[C@]12C=CC(=O)C=C1[C@@H](F)C[C@@H]1[C@@H]2[C@@H](O)C[C@@]2(C)[C@H]1CC[C@]2(O)C(=O)CO`, the Potency entry in test [2] and in test [3] was “inactive” throughout.
On to `C=C1C(=C/C=C2\CCC[C@]3(C)[C@@H]([C@H](C)/C=C/[C@@H](O)C4CC4)CC[C@@H]23)C[C@@H](O)C[C@@H]1O`, for which the Potency result in test [2] and in test [3] was “inactive” each time.
For the molecule `COc1c(C)c2c(c(O)c1C/C=C(\C)CCC(=O)O)C(=O)OC2`, the Potency result in test [2] and in test [3] was “inactive” each time.
Regarding `CCCCc1nc(Cl)c(CO)n1Cc1ccc(-c2ccccc2-c2nn[nH]n2)cc1`, the Potency entry in test [2] and in test [3] was “inactive” each time.
For the molecule `CCCSS/C(CCO)=C(\C)N(C=O)Cc1cnc(C)nc1N`, the Potency entry in test [2] and in test [3] was “inactive” each time.
Consider `C[n+]1c2cc(N)ccc2cc2ccc(N)cc21` (tested in a mixture with another compound), for which the Potency result in test [2] and in test [3] was “inactive” each time.
As to `CCOC(=O)c1cccc(N)c1`, the Potency entry in test [2] and in test [3] was “inactive” throughout.
As to `O=C(CCCN1CCC(O)(c2ccc(Br)cc2)CC1)c1ccc(F)cc1`, the Potency entry in test [2] and in test [3] was “inactive” in each case.
On to `c1ccc(-c2ccc(C(c3ccccc3)n3ccnc3)cc2)cc1` (centres undefined), for which the Potency entry in test [2] and in test [3] was “inactive” throughout.
Take `CCCCCCc1ccc(O)cc1O`: the Potency result in test [2] and in test [3] was “inactive” each time.
Regarding `CC(C)COC(=O)OCN1C(=O)CN(CCN2CC(=O)N(COC(=O)OCC(C)C)C(=O)C2)CC1=O`, the Potency entry in test [2] and in test [3] was “inactive” throughout.
Take `C[C@H]1[C@H](NC(=O)/C(=N/OC(C)(C)C(=O)O)c2csc(N)n2)C(=O)N1S(=O)(=O)O` (stereo in doubt): the Potency entry in test [2] and in test [3] was “inactive” throughout.
